PubChem BioAssay (NCATS)
Values joined by “and” are separate entries in the source; they are usually repeats but may differ in a detail not shown here. Equal values may be shown once. A number with no mark means an inactive call. Inconclusive results are not listed. Active and inactive are the calls of the source. Unless noted, calls follow the shape of the dose curve; as a rule, active = well fitted inhibition curve with a large enough effect; inconclusive = small, poorly fitted or top-dose-only effect; inactive = flat fitted curve, though single readings scatter. Where a SMILES comes first, the peptide text is derived from it. Bridges are numbered along the chain shown (N, C = ends). [ ]: non-standard residue; d: D form. The star is where a group is joined. ξ: configuration not given here. d(aThr) = C[C@@H](O)[C@@H](N)C(=O)O; ξThr(3R) = C[C@@H](O)C(N)C(=O)O; X3 = CC[C@@H](C)CCCCC(=O)*; dDab = NCC[C@@H](N)C(=O)O

Legend:
[1] = Drug repurposing screens with cells derived from glioblastoma tumor samples (AID 1345199); conditions: GBM patient neurospheres viability, ATP luminescence, 48 h; also: nearly all actives have a fitted effect of over 40% in size; also: potency is read from the fitted curve at half-maximal effect; as to activity, negative = cell killing: % is scaled to controls: 0 for no effect and ±100 for the full control effect
Method in brief: (§1)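 Four patient lines of CD133+ GBM neurospheres were screened at several concentrations; hits were retested in those lines plus three slower-growing GBM lines, using 48-hour treatment and ATP-based viability.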

[2] = system: astro; experiment: as above; conditions: viability, ATP luminescence, 48 h; series mostly up to 45.9 µM
Method in brief: as §1

[3] = target: Nuclear receptor subfamily 1 group I member 2 (Rattus norvegicus) (UniProt Q9R1A7); experiment: qHTS assay for small molecule activators of the rat pregnane X receptor (rPXR) signaling pathway (AID 651751; call rule not given here; also: 0% is about no effect); conditions: rPXR reporter cells, luciferase (One-Glo), 24 h
Chain of Nuclear receptor subfamily 1 group I member 2 (Rattus norvegicus) (Q9R1A7 whole entry, looked up): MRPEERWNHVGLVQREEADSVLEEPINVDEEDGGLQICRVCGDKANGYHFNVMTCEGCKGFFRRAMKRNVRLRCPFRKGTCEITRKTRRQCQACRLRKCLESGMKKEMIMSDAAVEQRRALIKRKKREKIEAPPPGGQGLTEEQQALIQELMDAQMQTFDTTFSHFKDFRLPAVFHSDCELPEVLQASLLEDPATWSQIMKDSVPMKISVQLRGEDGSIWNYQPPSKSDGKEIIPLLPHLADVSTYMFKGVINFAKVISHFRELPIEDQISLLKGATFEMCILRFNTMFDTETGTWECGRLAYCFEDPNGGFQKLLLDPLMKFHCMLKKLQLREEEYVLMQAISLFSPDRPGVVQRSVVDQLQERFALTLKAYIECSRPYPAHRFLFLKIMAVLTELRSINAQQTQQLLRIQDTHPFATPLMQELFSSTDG

[4] = qHTS assay for small molecule activators of the human pregnane X receptor (PXR) signaling pathway (AID 720659; call rule not given here; also: 0% is about no effect); conditions: DPX-2 HepG2 CYP3A4-luciferase, 24 h; series mostly up to 92.3 µM
[5] = at 20 µM (top of the series), tumour line C
[6] = at 21.2 µM (top of the series), tumour line B
[7] = at 21.2 µM (top of the series), tumour line D
[8] = at 45.9 µM (top of the series), tumour line B
[9] = at 45.9 µM (top of the series), tumour line D
[10] = at 46.1 µM (top of the series), tumour line C

Structure (SMILES): CC1CCCC(C)N1NC(=O)c1ccc(Cl)c(S(N)(=O)=O)c1 (stereo unspecified)
- activity, negative = cell killing [1, 5]: -19.6%
- activity, negative = cell killing [1, 6]: -10.8%
- activity, negative = cell killing [1, 7]: -17.6%
- Potency [2]: inactive

Structure (SMILES): CCCCC[C@H](O)/C=C/[C@H]1[C@H](O)CC(=O)[C@@H]1C/C=C\CCCC(=O)O
- activity, negative = cell killing [1, 8]: -2.11%
- activity, negative = cell killing [1, 9]: -17.7%
- activity, negative = cell killing [1, 10]: -15.8%
- Potency [2]: inactive

Structure (SMILES): CCOC(=O)c1c[nH]c2cc(OCC(C)C)c(OCC(C)C)cc2c1=O
- activity, negative = cell killing [1, 8]: -9.16%
- activity, negative = cell killing [1, 9]: -17.4%
- activity, negative = cell killing ([1]; at 46 µM (top of the series), tumour line A): -29.7%
- Potency [2]: inactive

Structure (SMILES): OC[C@H]1O[C@@H]2O[C@H]3[C@H](O)[C@@H](O)[C@@H](O[C@H]4[C@H](O)[C@@H](O)[C@@H](O[C@H]5[C@H](O)[C@@H](O)[C@@H](O[C@H]6[C@H](O)[C@@H](O)[C@@H](O[C@H]7[C@H](O)[C@@H](O)[C@@H](O[C@H]1[C@H](O)[C@H]2O)O[C@@H]7CO)O[C@@H]6CO)O[C@@H]5CO)O[C@@H]4CO)O[C@@H]3CO
- activity, negative = cell killing [1, 8]: -13.8%
- activity, negative = cell killing [1, 9]: -5.74%
- activity, negative = cell killing [1, 10]: -2.87%
- Potency [2]: inactive
- max response [3]: 1.3% and 2.85%
- outcome [4]: inactive

Structure (SMILES): CCCCCCCCCCCCCCCCCC(=O)OC[C@@H](O)[C@H]1OC[C@H](O)[C@H]1O
- activity, negative = cell killing [1, 8]: 3.83%
- activity, negative = cell killing [1, 9]: 2.86%
- activity, negative = cell killing [1, 10]: -1.68%
- max response [3]: 2.96%

Structure (SMILES): CC12CCC(C1)C(C)(C)C2=O (stereo unspecified)
- activity, negative = cell killing [1, 8]: -4.04%
- activity, negative = cell killing [1, 9]: -4.98%
- activity, negative = cell killing [1, 10]: 19.6%
- Potency [2]: inactive

Structure (SMILES): NCCO/C=C/[C@H](N)C(=O)O
- activity, negative = cell killing [1, 8]: -6.64%
- activity, negative = cell killing [1, 9]: 5.28%
- activity, negative = cell killing [1, 10]: 26.3%
- Potency [2]: inactive
- max response [3]: -1.31%

Structure (SMILES): OCCOCCOCCO
- activity, negative = cell killing [1, 8]: -6.55%
- activity, negative = cell killing [1, 9]: -3.68%
- activity, negative = cell killing [1, 10]: 4.43%
- Potency [2]: inactive
- max response [3]: 0.109% and -2.24%

Structure (SMILES): Oc1cccc(O)c1O
- activity, negative = cell killing [1, 8]: -15.1%
- activity, negative = cell killing [1, 9]: 2.75%
- activity, negative = cell killing [1, 10]: 15.2%
- Potency [2]: inactive
- max response [3]: -3.92%
- outcome [4]: inactive

Structure (SMILES): CCCCC/C=C\CCC(=O)N[C@H]1[C@H](Oc2c3cc4cc2Oc2ccc(cc2Cl)[C@@H](O[C@@H]2O[C@H](CO)[C@@H](O)[C@H](O)[C@H]2NC(C)=O)[C@@H]2NC(=O)[C@H](NC(=O)[C@@H]4NC(=O)[C@H]4NC(=O)[C@@H](Cc5ccc(c(Cl)c5)O3)NC(=O)[C@H](N)c3ccc(O)c(c3)Oc3cc(O)cc4c3)c3ccc(O)c(c3)-c3c(O[C@H]4O[C@H](CO)[C@@H](O)[C@H](O)[C@@H]4O)cc(O)cc3[C@@H](C(=O)O)NC2=O)O[C@H](CO)[C@@H](O)[C@@H]1O
- activity, negative = cell killing [1, 5]: -16.8%
- activity, negative = cell killing [1, 6]: -7.38%
- activity, negative = cell killing [1, 7]: -14.2%
- Potency [2]: inactive

Structure (SMILES): N#Cc1ccc2c(c1)N(CCCN1CCC(O)CC1)c1ccccc1S2
- activity, negative = cell killing [1, 8]: -29.3%
- activity, negative = cell killing [1, 10]: 15.3%
- Potency ([1]; tumour line A): 5.01 µM (active)
- Potency [2]: inactive

Structure (SMILES): CNC(=O)C[C@@H](N)C(=O)N[C@@H](C(=O)N[C@@H]1C(=O)N2[C@@H]1SC(C)(C)[C@@H]2C(=O)O)c1ccc(O)cc1
- activity, negative = cell killing [1, 8]: -11.1%
- activity, negative = cell killing [1, 10]: -11.3%
- Potency [2]: inactive

Structure (SMILES): CC(C)C1=CC2=CC[C@@H]3[C@](C)(CCC[C@@]3(C)C(=O)O)[C@H]2CC1
- activity, negative = cell killing [1, 8]: -3.87%
- activity, negative = cell killing [1, 9]: 2.46%
- activity, negative = cell killing [1, 10]: -9.17%
- Potency [2]: inactive

Structure (SMILES): Cn1nnnc1SCC1=C(C(=O)O)N2C(=O)[C@@H](NC(=O)[C@H](O)c3ccccc3)[C@H]2SC1
- activity, negative = cell killing [1, 5]: -9.7%
- activity, negative = cell killing [1, 6]: -12.5%
- activity, negative = cell killing [1, 7]: -10.9%
- Potency [2]: inactive

Structure (SMILES): COc1ccc2c(c1)OC(C)(C)C(c1ccccc1)C2c1ccc(OCCN2CCCC2)cc1 (stereo unspecified)
- Potency [2]: 35.5 µM (active)

Structure (SMILES): Cn1c(=O)c2c(ncn2CCOC(=O)C(C)(C)Oc2ccc(Cl)cc2)n(C)c1=O
- activity, negative = cell killing [1, 8]: -17%
- activity, negative = cell killing [1, 10]: -18.4%
- Potency [2]: inactive

Structure (SMILES): CC[C@@H](C)CCCCC(=O)N[C@H](CCN)C(=O)N[C@@H](C(=O)N[C@H](CCN)C(=O)N[C@@H]1CCNC(=O)C([C@@H](C)O)NC(=O)[C@@H](CCN)NC(=O)[C@@H](CCN)NC(=O)[C@@H](CC(C)C)NC(=O)[C@@H](Cc2ccccc2)NC(=O)[C@@H](CCN)NC1=O)[C@@H](C)O (stereo partly drawn) (X3-[dDab][d(aThr)][dDab][dDab][dDab][dF][dL][dDab][dDab][ξThr(3R)]; lactam 4-C)
- activity, negative = cell killing [1, 9]: -10.3%
- activity, negative = cell killing [1, 10]: 4.35%
- Potency [2]: inactive

Structure (SMILES): CCCCCCCCCc1ccc(OCCOCCO)cc1
- Potency [2]: 12.6 µM (active)

Structure (SMILES): C=C1CC[C@H](O)CC1=C/C=C1\CCC[C@]2(C)[C@@H]([C@H](C)CCCC(C)(C)O)CC[C@@H]12
- Potency [2]: 20 µM (active)

Structure (SMILES): CC(=C\c1ccccc1)/C=C1/SC(=S)N(CC(=O)O)C1=O
- activity, negative = cell killing [1, 9]: -25%
- activity, negative = cell killing [1, 10]: -14.3%
- Potency [2]: inactive

Structure (SMILES): CCOc1cc(-c2nccc3cc(OC)c(OC)cc23)cc(OCC)c1OCC
- Potency [2]: inactive

Structure (SMILES): CCN(CC)C(=O)c1cccnc1
- activity, negative = cell killing [1, 8]: -8.29%
- activity, negative = cell killing [1, 10]: -25.5%
- Potency [2]: inactive

Structure (SMILES): CC1=CC(=C(c2ccc(N)cc2)c2ccc(N)cc2)C=CC1=N
- Potency [2]: 3.16 µM (active)

Structure (SMILES): N=C(N)n1cccn1
- activity, negative = cell killing [1, 8]: -2.75%
- Potency [2]: inactive

Structure (SMILES): CC[C@@]1([C@@H]2O[C@@H]([C@H]3O[C@@](O)(CO)[C@H](C)C[C@@H]3C)C[C@@H]2C)CC[C@H]([C@]2(C)CC[C@]3(C[C@H](O)[C@@H](C)[C@@H]([C@@H](C)[C@@H](OC)[C@H](C)C(=O)O)O3)O2)O1 (stereo in doubt)
- Potency [2]: 14.1 µM (active)
